From ChEMBL document CHEMBL1961873, “Compounds: GSK PKIS; Assays: Nanosyn kinase panel” (2012) come the findings set out here.

The target in test [1] is T1, Ephrin type-B receptor 2 (Homo sapiens) (UniProt P29323).
T1 sequence (whole entry): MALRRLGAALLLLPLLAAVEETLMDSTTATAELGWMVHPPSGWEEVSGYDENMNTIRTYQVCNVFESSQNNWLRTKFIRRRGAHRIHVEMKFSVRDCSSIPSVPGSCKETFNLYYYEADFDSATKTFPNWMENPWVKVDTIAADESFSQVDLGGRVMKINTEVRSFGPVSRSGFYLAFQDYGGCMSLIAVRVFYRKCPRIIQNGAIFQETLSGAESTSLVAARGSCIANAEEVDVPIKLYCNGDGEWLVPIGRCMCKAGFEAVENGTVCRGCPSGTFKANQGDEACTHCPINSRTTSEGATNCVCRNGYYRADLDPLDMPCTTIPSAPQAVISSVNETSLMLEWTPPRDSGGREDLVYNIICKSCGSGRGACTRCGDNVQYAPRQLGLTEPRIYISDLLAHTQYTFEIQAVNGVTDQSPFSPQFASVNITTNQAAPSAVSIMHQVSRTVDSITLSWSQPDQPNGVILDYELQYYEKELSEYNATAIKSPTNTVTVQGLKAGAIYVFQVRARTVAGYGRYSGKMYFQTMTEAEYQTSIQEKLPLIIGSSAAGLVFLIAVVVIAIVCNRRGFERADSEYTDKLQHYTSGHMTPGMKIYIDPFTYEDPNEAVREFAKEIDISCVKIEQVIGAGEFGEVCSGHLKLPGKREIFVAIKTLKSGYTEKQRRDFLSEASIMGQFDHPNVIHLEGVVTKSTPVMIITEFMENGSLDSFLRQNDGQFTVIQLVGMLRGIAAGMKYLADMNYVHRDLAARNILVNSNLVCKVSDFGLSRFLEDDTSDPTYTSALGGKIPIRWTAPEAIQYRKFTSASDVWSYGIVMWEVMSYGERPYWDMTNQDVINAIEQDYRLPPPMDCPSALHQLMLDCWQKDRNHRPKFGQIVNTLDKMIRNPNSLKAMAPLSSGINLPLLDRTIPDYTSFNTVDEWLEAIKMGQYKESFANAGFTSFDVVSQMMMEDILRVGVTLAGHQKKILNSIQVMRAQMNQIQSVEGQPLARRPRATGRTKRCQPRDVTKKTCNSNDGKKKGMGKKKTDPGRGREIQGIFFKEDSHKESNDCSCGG
Conditions: at 1 µM.

Test [2] concerns the target T2, Ephrin type-B receptor 3 (Homo sapiens) (UniProt P54753).
T2 sequence (whole entry): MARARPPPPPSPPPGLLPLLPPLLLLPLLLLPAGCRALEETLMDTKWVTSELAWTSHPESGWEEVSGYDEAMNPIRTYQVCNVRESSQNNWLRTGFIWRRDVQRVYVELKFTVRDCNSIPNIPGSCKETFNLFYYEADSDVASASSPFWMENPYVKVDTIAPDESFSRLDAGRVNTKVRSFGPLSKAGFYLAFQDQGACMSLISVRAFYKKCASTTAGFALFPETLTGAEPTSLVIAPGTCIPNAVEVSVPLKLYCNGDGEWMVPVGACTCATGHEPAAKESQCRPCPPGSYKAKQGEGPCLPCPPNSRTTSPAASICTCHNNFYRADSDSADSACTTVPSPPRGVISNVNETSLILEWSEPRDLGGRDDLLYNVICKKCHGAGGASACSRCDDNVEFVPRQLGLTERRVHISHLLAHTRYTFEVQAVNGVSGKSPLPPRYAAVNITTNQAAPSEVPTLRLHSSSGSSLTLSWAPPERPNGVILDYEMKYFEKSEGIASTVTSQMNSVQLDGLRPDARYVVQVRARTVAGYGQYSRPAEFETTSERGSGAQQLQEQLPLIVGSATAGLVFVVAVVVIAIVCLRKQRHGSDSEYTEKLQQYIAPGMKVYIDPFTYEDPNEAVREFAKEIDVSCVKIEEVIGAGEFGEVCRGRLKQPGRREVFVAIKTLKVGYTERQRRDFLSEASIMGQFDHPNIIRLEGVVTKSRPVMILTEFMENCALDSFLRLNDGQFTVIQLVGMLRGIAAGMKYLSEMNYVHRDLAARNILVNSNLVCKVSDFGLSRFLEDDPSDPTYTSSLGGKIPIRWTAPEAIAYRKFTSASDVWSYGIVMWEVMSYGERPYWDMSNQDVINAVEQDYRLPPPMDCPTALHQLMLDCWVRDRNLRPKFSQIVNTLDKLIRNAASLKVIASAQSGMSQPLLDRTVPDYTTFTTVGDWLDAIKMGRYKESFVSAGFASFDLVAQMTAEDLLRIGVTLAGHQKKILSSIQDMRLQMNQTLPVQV
Conditions: at 0.1 µM.

For test [3], the target named is T2, Ephrin type-B receptor 3 (Homo sapiens). To be noted: at 1 µM.
Test [4] deals with T3, Ephrin type-B receptor 4 (Homo sapiens) (UniProt P54760).
T3 sequence (whole entry): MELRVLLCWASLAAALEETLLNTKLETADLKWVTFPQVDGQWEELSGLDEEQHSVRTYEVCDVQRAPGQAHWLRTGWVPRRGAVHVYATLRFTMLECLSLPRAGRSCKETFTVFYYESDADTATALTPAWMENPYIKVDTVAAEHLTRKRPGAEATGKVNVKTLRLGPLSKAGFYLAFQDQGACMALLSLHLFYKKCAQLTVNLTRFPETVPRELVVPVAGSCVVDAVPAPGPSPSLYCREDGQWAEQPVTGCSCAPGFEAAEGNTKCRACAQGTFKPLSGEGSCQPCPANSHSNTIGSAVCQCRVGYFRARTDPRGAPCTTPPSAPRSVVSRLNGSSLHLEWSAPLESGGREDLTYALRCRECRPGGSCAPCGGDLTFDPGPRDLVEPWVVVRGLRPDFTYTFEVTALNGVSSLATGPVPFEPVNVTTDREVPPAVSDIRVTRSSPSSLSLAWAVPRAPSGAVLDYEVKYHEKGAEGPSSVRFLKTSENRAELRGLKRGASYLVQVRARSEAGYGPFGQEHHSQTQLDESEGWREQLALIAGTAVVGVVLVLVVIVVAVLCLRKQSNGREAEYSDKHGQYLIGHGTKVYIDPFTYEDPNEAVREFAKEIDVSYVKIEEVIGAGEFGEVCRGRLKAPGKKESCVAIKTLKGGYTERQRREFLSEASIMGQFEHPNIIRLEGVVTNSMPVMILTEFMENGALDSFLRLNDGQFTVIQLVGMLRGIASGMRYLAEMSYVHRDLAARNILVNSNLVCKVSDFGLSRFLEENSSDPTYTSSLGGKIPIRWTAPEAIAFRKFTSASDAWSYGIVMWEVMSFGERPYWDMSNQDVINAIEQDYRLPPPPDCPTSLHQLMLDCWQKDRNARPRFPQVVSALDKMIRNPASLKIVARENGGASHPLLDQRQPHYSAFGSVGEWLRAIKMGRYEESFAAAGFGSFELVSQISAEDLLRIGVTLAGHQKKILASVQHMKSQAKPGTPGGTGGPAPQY
To be noted: at 0.1 µM.

Test [5] deals with T3, Ephrin type-B receptor 4 (Homo sapiens). Conditions: at 1 µM.
Test [6] deals with Receptor tyrosine-protein kinase erbB-2 (Homo sapiens) (UniProt P04626). To be noted: at 0.1 µM.
Test [7] shares this target. Conditions: at 1 µM.
Test [8] deals with Receptor tyrosine-protein kinase erbB-4 (Homo sapiens) (UniProt Q15303). Conditions: at 0.1 µM.
The target is the same in test [9]. Conditions: at 1 µM.
Test [10] concerns the target Tyrosine-protein kinase Fer (Homo sapiens) (UniProt P16591). To be noted: at 0.1 µM.
Test [11] shares this target. To be noted: at 1 µM.
Test [12] addresses Tyrosine-protein kinase Fes/Fps (Homo sapiens) (UniProt P07332). Conditions: at 0.1 µM.
For test [13] the target is unchanged. To be noted: at 1 µM.
Test [14] deals with Fibroblast growth factor receptor 1 (Homo sapiens) (UniProt P11362). Conditions: at 0.1 µM.
Test [15] has the same target. To be noted: at 1 µM.
For test [16], the target named is Fibroblast growth factor receptor 2 (Homo sapiens) (UniProt P21802). Conditions: at 0.1 µM.
The target is the same in test [17]. To be noted: at 1 µM.
Test [18] deals with Fibroblast growth factor receptor 3 (Homo sapiens) (UniProt P22607). Conditions: at 0.1 µM.
The target is the same in test [19]. To be noted: at 1 µM.
Test [20] concerns the target Fibroblast growth factor receptor 4 (Homo sapiens) (UniProt P22455). To be noted: at 0.1 µM.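 Also: values are mean percent inhibition of FGFR4.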

Fibroblast growth factor receptor 4 (Homo sapiens), sequence (P22455 22-802 limits assumed): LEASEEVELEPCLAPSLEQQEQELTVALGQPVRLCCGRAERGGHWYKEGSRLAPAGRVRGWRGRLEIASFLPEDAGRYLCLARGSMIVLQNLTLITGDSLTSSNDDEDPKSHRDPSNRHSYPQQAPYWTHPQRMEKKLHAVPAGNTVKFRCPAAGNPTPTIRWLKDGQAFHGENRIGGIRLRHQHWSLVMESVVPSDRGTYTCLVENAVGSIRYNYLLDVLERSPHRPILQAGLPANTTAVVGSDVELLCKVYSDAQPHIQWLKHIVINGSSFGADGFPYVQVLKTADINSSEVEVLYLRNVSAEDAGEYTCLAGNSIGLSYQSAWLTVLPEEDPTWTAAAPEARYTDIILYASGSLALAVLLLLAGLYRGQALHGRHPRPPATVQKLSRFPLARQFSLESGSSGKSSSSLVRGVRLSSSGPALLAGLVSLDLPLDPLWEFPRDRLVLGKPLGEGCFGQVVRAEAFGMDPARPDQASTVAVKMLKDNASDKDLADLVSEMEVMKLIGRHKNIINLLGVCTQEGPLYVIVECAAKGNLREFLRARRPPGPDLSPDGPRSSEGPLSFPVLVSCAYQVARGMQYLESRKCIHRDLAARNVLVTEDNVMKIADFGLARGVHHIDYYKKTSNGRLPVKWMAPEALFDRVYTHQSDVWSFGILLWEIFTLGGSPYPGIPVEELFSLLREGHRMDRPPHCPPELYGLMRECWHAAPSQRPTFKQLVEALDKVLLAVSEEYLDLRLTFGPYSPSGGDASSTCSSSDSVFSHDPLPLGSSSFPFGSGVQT
Receptor tyrosine-protein kinase erbB-2 (Homo sapiens), sequence (P04626 whole entry): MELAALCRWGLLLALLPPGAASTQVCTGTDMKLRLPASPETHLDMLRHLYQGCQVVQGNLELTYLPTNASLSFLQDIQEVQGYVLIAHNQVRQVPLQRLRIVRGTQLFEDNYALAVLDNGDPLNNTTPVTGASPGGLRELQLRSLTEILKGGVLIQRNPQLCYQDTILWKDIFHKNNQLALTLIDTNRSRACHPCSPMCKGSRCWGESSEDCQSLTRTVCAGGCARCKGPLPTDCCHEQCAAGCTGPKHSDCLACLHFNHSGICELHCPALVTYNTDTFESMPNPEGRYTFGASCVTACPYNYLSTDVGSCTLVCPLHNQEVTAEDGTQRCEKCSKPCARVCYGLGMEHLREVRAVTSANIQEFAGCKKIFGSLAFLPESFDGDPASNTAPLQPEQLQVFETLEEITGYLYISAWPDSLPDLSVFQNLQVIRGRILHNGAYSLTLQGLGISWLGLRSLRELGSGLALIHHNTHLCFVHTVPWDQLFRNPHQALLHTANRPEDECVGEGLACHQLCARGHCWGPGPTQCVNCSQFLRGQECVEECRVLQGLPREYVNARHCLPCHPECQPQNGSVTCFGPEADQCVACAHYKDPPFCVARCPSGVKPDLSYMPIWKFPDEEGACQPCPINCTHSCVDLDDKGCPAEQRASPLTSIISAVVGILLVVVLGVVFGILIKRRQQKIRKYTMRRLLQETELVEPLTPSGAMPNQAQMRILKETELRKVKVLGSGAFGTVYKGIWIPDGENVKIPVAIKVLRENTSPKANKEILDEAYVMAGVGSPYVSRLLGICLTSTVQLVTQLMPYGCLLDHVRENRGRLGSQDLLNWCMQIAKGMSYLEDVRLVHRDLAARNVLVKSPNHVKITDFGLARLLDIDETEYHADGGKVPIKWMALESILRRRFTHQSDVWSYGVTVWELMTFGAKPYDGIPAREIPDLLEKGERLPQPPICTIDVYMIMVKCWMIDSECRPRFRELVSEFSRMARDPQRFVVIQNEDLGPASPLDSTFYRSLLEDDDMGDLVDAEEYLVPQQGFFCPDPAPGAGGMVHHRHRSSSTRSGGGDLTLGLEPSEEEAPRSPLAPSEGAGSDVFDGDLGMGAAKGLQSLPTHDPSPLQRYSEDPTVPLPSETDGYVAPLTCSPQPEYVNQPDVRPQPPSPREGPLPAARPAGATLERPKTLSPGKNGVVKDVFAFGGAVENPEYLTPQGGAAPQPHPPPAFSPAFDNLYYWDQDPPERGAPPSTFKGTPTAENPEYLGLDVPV
Fibroblast growth factor receptor 3 (Homo sapiens), sequence (P22607 23-806 limits assumed): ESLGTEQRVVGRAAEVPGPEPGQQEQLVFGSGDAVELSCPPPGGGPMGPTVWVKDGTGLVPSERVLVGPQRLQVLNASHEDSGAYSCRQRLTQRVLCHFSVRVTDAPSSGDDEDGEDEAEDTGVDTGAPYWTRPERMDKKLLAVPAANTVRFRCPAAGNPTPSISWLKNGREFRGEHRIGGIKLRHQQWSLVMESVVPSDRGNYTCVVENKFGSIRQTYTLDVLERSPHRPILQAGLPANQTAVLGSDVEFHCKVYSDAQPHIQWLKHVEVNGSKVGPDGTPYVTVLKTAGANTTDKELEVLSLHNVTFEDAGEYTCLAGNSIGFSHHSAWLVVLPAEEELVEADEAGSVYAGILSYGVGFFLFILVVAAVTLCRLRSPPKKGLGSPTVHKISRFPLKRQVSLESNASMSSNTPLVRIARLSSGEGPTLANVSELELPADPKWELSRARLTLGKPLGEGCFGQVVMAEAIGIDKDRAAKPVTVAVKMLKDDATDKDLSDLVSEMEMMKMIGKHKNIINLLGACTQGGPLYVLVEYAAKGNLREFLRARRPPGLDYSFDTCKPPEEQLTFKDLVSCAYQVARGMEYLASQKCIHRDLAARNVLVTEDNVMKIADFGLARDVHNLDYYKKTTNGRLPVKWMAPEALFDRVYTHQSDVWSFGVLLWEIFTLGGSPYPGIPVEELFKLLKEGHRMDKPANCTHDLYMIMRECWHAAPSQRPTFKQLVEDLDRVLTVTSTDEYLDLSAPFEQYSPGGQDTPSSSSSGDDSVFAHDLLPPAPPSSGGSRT
Fibroblast growth factor receptor 1 (Homo sapiens), sequence (P11362 22-822 limits assumed): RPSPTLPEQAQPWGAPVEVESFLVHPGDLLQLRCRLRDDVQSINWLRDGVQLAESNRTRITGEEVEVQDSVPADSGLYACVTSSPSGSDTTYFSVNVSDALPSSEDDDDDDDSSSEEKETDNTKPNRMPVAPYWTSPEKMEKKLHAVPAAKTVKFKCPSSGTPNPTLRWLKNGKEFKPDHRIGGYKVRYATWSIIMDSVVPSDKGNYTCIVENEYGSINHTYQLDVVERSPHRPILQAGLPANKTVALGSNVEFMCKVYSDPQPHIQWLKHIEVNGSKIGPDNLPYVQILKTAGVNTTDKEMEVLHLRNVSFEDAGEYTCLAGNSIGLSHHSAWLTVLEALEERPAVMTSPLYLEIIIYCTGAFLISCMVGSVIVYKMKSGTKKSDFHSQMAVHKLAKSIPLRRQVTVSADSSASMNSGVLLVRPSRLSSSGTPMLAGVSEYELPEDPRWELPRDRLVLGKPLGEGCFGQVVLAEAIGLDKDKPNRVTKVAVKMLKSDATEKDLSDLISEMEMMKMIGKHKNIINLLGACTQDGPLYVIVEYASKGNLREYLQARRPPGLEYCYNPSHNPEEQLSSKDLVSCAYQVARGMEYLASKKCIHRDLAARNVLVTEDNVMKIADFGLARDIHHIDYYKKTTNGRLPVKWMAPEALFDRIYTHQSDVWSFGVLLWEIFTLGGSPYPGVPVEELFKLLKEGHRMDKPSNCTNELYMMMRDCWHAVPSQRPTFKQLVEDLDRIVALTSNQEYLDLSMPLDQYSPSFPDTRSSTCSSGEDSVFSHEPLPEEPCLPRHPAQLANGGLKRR
Tyrosine-protein kinase Fes/Fps (Homo sapiens), sequence (P07332 whole entry): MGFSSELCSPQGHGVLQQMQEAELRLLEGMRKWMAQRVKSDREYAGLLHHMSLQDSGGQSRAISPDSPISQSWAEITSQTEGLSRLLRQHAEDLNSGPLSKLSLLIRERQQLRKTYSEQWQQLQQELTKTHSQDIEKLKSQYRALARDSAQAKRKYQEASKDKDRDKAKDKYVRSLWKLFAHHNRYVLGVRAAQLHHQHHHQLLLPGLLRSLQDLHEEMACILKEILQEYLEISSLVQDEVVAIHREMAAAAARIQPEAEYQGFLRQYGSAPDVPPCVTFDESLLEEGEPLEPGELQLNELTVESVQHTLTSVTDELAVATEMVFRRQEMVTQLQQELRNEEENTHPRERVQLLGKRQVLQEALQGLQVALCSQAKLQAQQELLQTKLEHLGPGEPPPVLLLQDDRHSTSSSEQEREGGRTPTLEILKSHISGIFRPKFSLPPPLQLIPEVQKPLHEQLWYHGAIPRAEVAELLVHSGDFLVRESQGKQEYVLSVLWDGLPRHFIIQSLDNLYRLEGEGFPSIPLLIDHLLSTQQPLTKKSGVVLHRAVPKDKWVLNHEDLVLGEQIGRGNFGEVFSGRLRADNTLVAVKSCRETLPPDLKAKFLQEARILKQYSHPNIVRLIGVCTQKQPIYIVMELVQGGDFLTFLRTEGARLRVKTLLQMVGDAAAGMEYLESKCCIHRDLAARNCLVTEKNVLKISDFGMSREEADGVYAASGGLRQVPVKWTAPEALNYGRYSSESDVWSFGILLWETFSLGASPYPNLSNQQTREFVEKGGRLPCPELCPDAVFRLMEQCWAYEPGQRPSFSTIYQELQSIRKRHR

Regarding `NS(=O)(=O)c1cccc(N/C=C2\C(=O)Nc3ccccc32)c1`, the inhibition (commonly the change of the read-out against control, counted positive when it falls) in test [1] came to 10.8%; in [2] it was 5.46%; in [3], 2.58%; in [4], 4.23%; in test [5], 3.73%; in test [6], 1.3%. The inhibition in test [7] was -0.02%; in test [8], 13.3%; in test [9], 14.6%; in test [10] it was 3.91%; in test [11], 6.18%; in test [12], 3.03%. Moreover, the inhibition in test [13] was 3.46%; in [14], 5.1%; in [15], 8.92%; in test [16] it was 7.77%; in test [17] it was 26.9%; in test [18], 8.3%. Besides, the inhibition in test [19] is 21%; in test [20], -4.72%.

On to `CC(C)c1ccc(-c2cc(-c3c[nH]nc3-c3ccccn3)ccn2)cc1`, for which the inhibition in test [1] is 5.4%; in test [2], 3.79%; in test [3], 1.74%; in test [4] it was 0.47%; in [5], 2.78%; in [6], 0.79%. In addition, the inhibition is -1.43% in test [7]; 4.41% in test [8]; 6.32% in test [9]; 2.22% in test [10]; 2.58% in test [11]; 0.8% in test [12]. The inhibition in [13] is 1.23%; in test [14] it was 6.6%; in test [15], 1.8%; in [16] it was -0.22%; in [17], 3.83%; in [18] it was 3.55%. Besides, the values for the inhibition in test [19] and in [20] were 1.81% and 0.39%, respectively.

As for `CCCNc1cccc(-n2ncc3c(N/N=C/c4ccncc4)ncnc32)c1`, the inhibition in test [1] was 9.31%; in test [2], -1.29%; in test [3], 1.75%; in test [4], 1.55%; in test [5], 5.77%; in [6] it was 2.33%. For the same compound, the inhibition is 4.49% in test [7]; 11.8% in test [8]; 43% in test [9]; -0.72% in test [10]; 9.15% in test [11]; 2.38% in [12]. The inhibition came to 5.6% in test [13]; 0.48% in test [14]; 3.31% in test [15]; 2.19% in test [16]; 19.4% in test [17]; 0.74% in test [18]. The results for the inhibition in [19] and in [20] were 8.88% and -1.49%, respectively.

On to `NS(=O)(=O)c1ccc(N/N=C2\C(=O)Nc3cccc(CCc4ccncc4)c32)cc1`, for which the inhibition was 5.15% in test [1]; 2.41% in test [2]; 2.85% in [3]; 1.21% in test [4]; 0.87% in [5]; -0.81% in test [6]. Also, the inhibition in test [7] was 3.74%; in test [8], 4.66%; in test [9] it was 8.01%; in test [10] it was 4.04%; in test [11] it was 5.66%; in test [12], 0.64%. In addition, the inhibition is -0.42% in [13]; 5.09% in test [14]; 16.7% in [15]; 7.6% in [16]; 18.2% in [17]; 6.3% in [18]. The inhibition came out at 19.2% in test [19] and 4.76% in test [20].

With `COc1cc(N2CCN(C(C)C)CC2)ccc1Nc1nc(Nc2cccc(F)c2C(=O)O)c2cc[nH]c2n1`, the inhibition in test [1] was 12.6%; in [2], 3.69%; in test [3], 6.24%; in test [4], 2.82%; in test [5] it was 2.84%; in [6], 3.72%. The inhibition came to 5.93% in [7]; 11.7% in test [8]; 11.2% in test [9]; 32.5% in test [10]; 75.6% in test [11]; 18.5% in test [12]. Besides, the inhibition in test [13] turned out to be 63.7%; in [14] it was 2.19%; in test [15] it was 6.27%; in [16], 7.3%; in test [17] it was 9.34%; in test [18], 4.65%. Besides, the inhibition in [19] is 8.48%; in test [20], -2.62%.

As for `CS(=O)(=O)Nc1ccc(-c2cc(-c3ccccc3)cc(C(N)=O)c2N)cc1`, the inhibition in test [1] was determined as 5.3%; in test [2], 0.56%; in test [3], 2.36%; in test [4], 0.54%; in test [5], 0.87%; in test [6] it was 1.08%. The inhibition is 6.84% in [7]; 4.73% in [8]; 11.9% in test [9]; -2.85% in test [10]; 1.1% in test [11]; 1.07% in test [12]. Also, the inhibition is 1.64% in [13]; 0.45% in test [14]; 3.2% in test [15]; 1.73% in test [16]; 4.95% in test [17]; -0.12% in test [18]. Also, the inhibition is 8.3% in [19] and 0.07% in test [20].

Consider `NS(=O)(=O)c1ccc(N/N=C2\C(=O)Nc3ccc(C(=O)NCc4ccncc4)cc32)cc1`, for which the inhibition in test [1] was found to be 11.1%; in test [2], 3.93%; in test [3], 2.6%; in test [4] it was 1.83%; in [5], 4.17%; in test [6], 2.22%. Further, the inhibition is 6.09% in test [7]; 6.54% in test [8]; 7.07% in test [9]; 2.36% in [10]; 5.14% in test [11]; 2.4% in test [12]. For the same compound, the inhibition in [13] stood at 1.67%; in test [14] it was 3.12%; in test [15] it was 5.51%; in test [16], 1.27%; in test [17] it was 11.9%; in test [18], 4.61%. Moreover, the inhibition in test [19] was 8.12%; in test [20] it was -2.09%.
